Bioassay records deposited in PubChem by several laboratories.
HDAC3 inh: inhibitors of human histone deacetylase 3; O15379; recombinant HDAC3, fluorogenic peptide/trypsin coupled, fluorescence; inhibition, % at 8.3 µM; 0.15% of 320,000 active; in the data active = inhibition above about 26%, passing the limit was not always enough; inconclusive = no clear call, values can overlap the other calls
APOBEC3A inh: inhibitors of human APOBEC3A DNA deaminase; AID 493011; 0.41% of 330,000 active; inhibition, % at 20 µM; recombinant A3A, FAM/TAMRA ssDNA deamination fluorescence; P31941;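 active = at least 40% inhibition at 20 µM here, with at most 30% in a related deaminase screen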
A3G deaminase: APOBEC3G (human) deaminase inhibition; Q9HC16; recombinant A3G, ssDNA deamination FAM/TAMRA fluorescence; inhibition, % at 20 µM; 0.28% of 330,000 active;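 active = inhibition of at least 40% at 20 µM, with no more than 30% in the related APOBEC3A deaminase screen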
LANA-H2A inh: blocks KSHV LANA binding to histone H2A/H2B; 0.6% of 320,000 active; Q9QR71; cell-free LANA-H2A/H2B peptide, fluorescence polarization; inhibition, % (no concentration beside the values); AID 2629; in the data active = inhibition mostly above about 10%, no sharp cut-off; inactive = mostly below about 6.7%
Target sequence (Q9QR71 whole entry, looked up): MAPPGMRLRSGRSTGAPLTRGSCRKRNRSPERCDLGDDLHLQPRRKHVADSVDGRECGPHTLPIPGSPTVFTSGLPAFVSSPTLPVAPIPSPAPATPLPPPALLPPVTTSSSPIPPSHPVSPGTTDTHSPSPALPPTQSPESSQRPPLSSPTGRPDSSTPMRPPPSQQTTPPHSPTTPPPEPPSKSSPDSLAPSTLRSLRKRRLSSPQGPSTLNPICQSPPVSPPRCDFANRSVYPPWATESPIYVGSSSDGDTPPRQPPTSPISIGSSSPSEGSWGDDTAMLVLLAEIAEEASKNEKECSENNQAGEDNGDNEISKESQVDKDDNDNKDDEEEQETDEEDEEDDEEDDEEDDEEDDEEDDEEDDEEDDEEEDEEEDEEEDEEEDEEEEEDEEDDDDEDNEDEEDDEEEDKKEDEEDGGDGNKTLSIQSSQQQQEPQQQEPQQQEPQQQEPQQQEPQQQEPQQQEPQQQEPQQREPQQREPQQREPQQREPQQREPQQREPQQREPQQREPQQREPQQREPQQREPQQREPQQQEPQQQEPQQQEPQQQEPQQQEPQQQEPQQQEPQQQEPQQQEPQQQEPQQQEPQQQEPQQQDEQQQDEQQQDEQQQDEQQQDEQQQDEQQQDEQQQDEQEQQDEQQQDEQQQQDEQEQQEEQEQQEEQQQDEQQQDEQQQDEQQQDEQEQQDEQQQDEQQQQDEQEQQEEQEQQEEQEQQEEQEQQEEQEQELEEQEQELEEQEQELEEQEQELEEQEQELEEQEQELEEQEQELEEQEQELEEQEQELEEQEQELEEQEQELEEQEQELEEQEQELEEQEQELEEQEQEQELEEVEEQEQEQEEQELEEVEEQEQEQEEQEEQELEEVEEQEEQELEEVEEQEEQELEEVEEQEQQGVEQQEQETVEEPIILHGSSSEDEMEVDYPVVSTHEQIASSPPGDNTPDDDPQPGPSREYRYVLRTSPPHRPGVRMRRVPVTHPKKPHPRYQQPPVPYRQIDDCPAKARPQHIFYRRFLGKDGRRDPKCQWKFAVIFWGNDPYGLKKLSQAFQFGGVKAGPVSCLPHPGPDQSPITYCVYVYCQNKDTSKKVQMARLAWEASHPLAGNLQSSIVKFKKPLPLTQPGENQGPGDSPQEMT
APOBEC3A confirm: confirmation of human APOBEC3A DNA deaminase inhibitors. shares compounds with APOBEC3A inh. recombinant A3A, ssDNA deaminase UDG fluorescence assay. inhibition, % at 20 µM. 63% of 1,400 active. AID 493151;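 active = inhibition reaching a set limit, 80% of the first screen's cutoff, at 20 µM in any replicate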
UDG ctr A3A: counter-screen for APOBEC3A inhibitors: UDG; shares compounds with APOBEC3A inh; UDG counterscreen, FAM/TAMRA uracil oligo fluorescence; inhibition, % at 20 µM; 1,000 tested, under 10 active; AID 504714; call rule not given here
A number is an active result; . = inactive; ? = inconclusive; / = no result shown; + = active, no number. Rows were chosen to be rich in hits. Some 1.4% of all compounds tested hit in one or more screens of this group.

SMILES	HDAC3 inh	APOBEC3A inh	A3G deaminase	LANA-H2A inh	APOBEC3A confirm	UDG ctr A3A
CCOC(=O)CN1C(=O)S/C(=C\c2ccc(-c3ccc(C(=O)O)c(Cl)c3)o2)C1=O	.	58	.	.	40	.
COc1ccc(NC(=O)CC2(CC(=O)O)CCCC2)cc1	.	.	.	.	/	/
COc1ccc2c(c1)N(C)/C(=C/c1cccc[n+]1C)S2	.	57.2	.	.	87.8	.
Nc1ccc2oc(CCc3ccccc3)nc2c1	.	60	.	.	.	.
CC(C)(C)C1CCC(OC(=O)C[N+]2(C)CCCCC2)CC1 (stereo not given)	.	89.8	.	.	84.5	.
CC1CCCCN1C(=O)COC(=O)c1cc([N+](=O)[O-])ccc1N (stereo not given)	.	.	.	.	/	/
C[N+]1(CC(=O)OCCCC2CCCCC2)CCCC1	.	69.4	.	.	76.5	.
CN(CC(=O)Nc1c(Cl)cccc1Cl)C(=O)c1cccc(-n2cccc2)c1	.	71	.	.	53	.
Cc1ccccc1COc1ccc(-c2nnn(CC(=O)O)n2)cc1	.	40.2	.	.	.	.
CCC(=O)c1ccc(OCC(=O)Nc2cc(S(=O)(=O)N3CCCCC3)ccc2N2CCN(CC)CC2)cc1	.	55	.	.	66	.
COC(=O)CCC(=O)NC(=S)Nc1sc(C)c(C)c1C(N)=O	.	.	.	.	/	/
O=C(CSc1cccc[n+]1[O-])NC1CCCCC1	.	.	.	.	/	/
CCc1cc(=O)oc2cc(C)cc(OCC(=O)NC3CC3)c12	.	.	.	.	/	/
Cc1cc(C)cc(OCC(=O)Nc2nc(-c3cccnc3)cs2)c1	.	.	.	.	/	/
CCOC(=O)N1CCN(c2nc3ccccn3c(=O)c2C=O)CC1	.	.	.	.	/	/
CCC(C)NC(=O)CSc1ccc(S(=O)(=O)N(C)C2CCCCC2)cn1 (stereo not given)	.	42	.	.	.	.
CCN1CCN(c2ccc(S(=O)(=O)N3CCCCC3)cc2NC(=O)Cc2ccccc2F)CC1	.	.	.	.	/	/
CN(C)CCCNc1c2ccccc2nc2ccccc12	.	54	.	.	54	.
CC12CC3(C)CC(C)(C1)CC(C(=O)NCC(=O)O)(C2)C3	.	50	.	.	.	.
CC1CCN(C(=O)c2[nH]cnc2C(=O)Nc2nccs2)CC1	.	.	.	.	/	/
CCn1c(C)cc(/C=C2\NC(=O)N(CC(=O)Nc3ccc(F)cc3)C2=O)c1C	.	66	.	.	74	.
CC[n+]1c(C)cc(C)n1-c1ccccc1	.	93	.	.	75	.
COc1ccc(C(=O)n2cnc3ccccc32)cc1Br	.	.	.	.	/	/
Cc1noc(C)c1CSCC(=O)Nc1nc2ccc(S(C)(=O)=O)cc2s1	.	44	.	.	.	/
CCN1C(=NCCOC)N[C@@H](CCc2ccccc2)[C@H](C(=O)OC)[C@H]1C	.	46	.	.	66	.
SMILES	HDAC3 inh	APOBEC3A inh	A3G deaminase	LANA-H2A inh	APOBEC3A confirm	UDG ctr A3A
COCCn1c(C)cc(C(=O)COC(=O)c2cc3c(s2)CCC3)c1C	.	43	.	.	27	.
CCCc1nc(C)cc(N2CCN(c3ccccc3)CC2)n1	.	.	.	.	/	/
O=C(NCC1CCCCC1)c1cc(S(=O)(=O)N2CCOCC2)ccc1F	.	.	.	.	/	/
COc1ccc(C(=O)NC2CCN(CC(=O)N3CCCCC3)CC2)cc1	.	41	.	.	.	/
O=C(CNC1CCCCC1)Nc1ccc(Cl)cc1	.	.	.	.	/	/
COc1ccc(S(=O)(=O)N2CCN(C(=O)[C@@H]3CCCN3C(=O)c3cccs3)CC2)cc1	/	.	.	/	/	/
CCCOc1ccc(C(=O)Nc2ccccc2[N+](=O)[O-])cc1	.	76	.	.	.	.
Cc1ccc(C2=NN(C(=O)CCC(=O)O)C(c3cn(-c4ccccc4)nc3-c3ccc(C)cc3)C2)cc1 (stereo not given)	.	.	.	.	/	/
CCN1/C(=C/c2cccc[n+]2C)Sc2ccc(OC)cc21	.	53.2	.	.	86.5	.
O=C(CN1CCN(S(=O)(=O)N2CCOCC2)CC1)Nc1cc(Cl)cc(Cl)c1	.	.	.	.	/	/
Cc1sc2ncnc(N3CCC(C(=O)Nc4ccc(Br)cc4Br)CC3)c2c1C	.	.	.	.	/	/
O=C1/C(=C/c2ccco2)Oc2c1ccc(O)c2CN1CCCCC1	.	.	.	.	/	/
CCOC(=O)C1CCN(S(=O)(=O)c2ccc3c(c2)CC(=O)N3C)CC1	.	52	.	.	55	.
O=C(CNS(=O)(=O)c1ccccc1Br)OCC(=O)N1CCc2ccccc21	.	.	.	.	/	/
CC[n+]1ccc(C)c2cc(P(=O)(c3ccccc3)c3ccccc3)ccc21	.	63	.	.	+	.
CCOc1ccc(NC(=O)CN(C)C(=O)c2ccc(NC3CC3)c([N+](=O)[O-])c2)cc1OCC	.	.	.	.	/	/
CCN(CC(=O)NCC(=O)Nc1ccc(Br)cc1C)Cc1ccccc1	.	40	.	.	.	.
COc1cc(/C=C/c2cccc[n+]2C)ccc1OCC(=O)Nc1ccccc1	.	73.3	.	.	79.2	.
COCCn1c(C)cc(C(=O)COC(=O)c2cccc(O)c2)c1C	/	.	.	.	/	/
O=C(Cc1noc2ccccc12)Nc1ccc2ccccc2c1	.	47	.	.	.	.
C#CCOCCOCCOCCNc1nc(N2CCN(C(=O)CCCCCCCCCCNC(=O)[C@H](CCCCN)n3cc(C[C@@H](C)CC)nn3)CC2)nc(N2CCN(C(=O)CCCCCCCCCCNC(=O)[C@H](CCCN=C(N)N)n3cc(C[C@@H](C)CC)nn3)CC2)n1	?	.	.	.	/	/
COc1ccccc1OCC(=O)Nc1ccc(Cl)cc1	.	.	.	.	/	/
CCN1CCN(c2ccc(S(=O)(=O)N3CCCCC3)cc2NC(=O)c2cccc(C(F)(F)F)c2)CC1	/	57	.	/	51	.
Cc1[nH]nc(SCC(=O)NCc2ccccc2)c1[N+](=O)[O-]	/	.	.	/	/	/
COc1ccc(NC(=O)COc2ccc(/C=C/c3cc[n+](C)cc3)cc2OC)cc1	.	52.0	.	.	75.9	.
SMILES	HDAC3 inh	APOBEC3A inh	A3G deaminase	LANA-H2A inh	APOBEC3A confirm	UDG ctr A3A
Cc1cc(C)cc(N2CC(c3nc4ccccc4n3C)CC2=O)c1 (stereo not given)	.	58	.	.	46	.
CCOc1cc(C=O)ccc1OS(=O)(=O)c1ccc(NC(C)=O)cc1	.	.	.	.	/	/
CC(Nc1cccc([N+](=O)[O-])c1)C(=O)Nc1ccc(S(=O)(=O)N2CCCC2)cc1 (stereo not given)	/	.	.	/	/	/
COc1ccc2oc(=O)c(C(=O)NCc3ccc4c(c3)OCO4)cc2c1	.	.	.	.	/	/
N/C(=N\OC(=O)CSc1ccccc1)c1ccccn1	.	.	.	.	/	/
COc1ccccc1N1CCN(Cc2cc(=O)c(OCC(=O)NC(C)C)co2)CC1	.	.	.	.	/	/
C/C=C(/C)C(=O)Nc1cccc(C2=NOC3(C2)C[C@@H](C(N)=O)N(C(=O)[C@H]2CCC(=O)N2)C3)c1 (stereo not given in full)	.	.	.	.	/	/
